In PubChem BioAssay (Tox21):
Records with an inconclusive call do not appear. The source made the active and inactive calls. Unless noted, calls come from the whole dose curve; as a rule, active = well fitted curve in the direction sought with a large enough effect in the repeat runs; inconclusive = weak or mixed curves; inactive = no such curve, though single readings can be large; an effect the other way counts as inactive or inconclusive.

Experiments:
[1] = qHTS assay to identify small molecule agonists of the vitamin D receptor (VDR) signaling pathway - cell viability counter screen (AID 743224); note: nearly all actives have a fitted effect of over 50% in size; note: potency is the fitted concentration of half-maximal effect
Summary of the method: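 VDR-bla cells were preincubated 4 h at 37C/5% CO2, then exposed to compounds for 16 h. After the 2 h room-temperature bla FRET read, CellTiter-Glo was added to the same wells and luminescence read after 30 min.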

[2] = qHTS assay to identify small molecule antagonists of the vitamin D receptor (VDR) signaling pathway - cell viability counter screen (AID 743225); note: % is set by controls: 0 for no effect and ±100 for the full control effect; nearly all actives have a fitted effect of over 50% in size
Summary of the method: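 Luminescent cell viability (CellTiter-Glo) in VDR-bla HEK 293T cells after 16 h compound exposure at 37C in the presence of 3 nM final 1-alpha,25-dihydroxy vitamin D3.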

[3] = qHTS assay to identify small molecule agonists of the NFkB signaling pathway (AID 1159509; active = well fitted curve in the direction sought with a large enough effect in the signal ratio in the repeat runs, not every such curve was filed as active; the % refers to the signal ratio; note: % is set by controls: 0 for no effect and ±100 for the full control effect)
Summary of the method: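 After overnight attachment, reporter cells received test compounds, DMSO or positive controls and were incubated 5 hr at 37 C. FRET substrate was then added for 1.5 hr at room temperature before dual-emission fluorescence reading.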

[4] = qHTS assay to identify small molecule antagonists of the retinoid-related orphan receptor gamma (ROR-gamma) signaling pathway - cell viability counter screen (AID 1159520); note: nearly all actives have a fitted effect of over 50% in size; note: potency is the fitted concentration of half-maximal effect
Summary of the method: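 Tet-on ROR gamma CHO cells (1,000/well) were plated 4 hr, given compounds in DMSO for 2 hr at 37 C, then induced with 1 uM final doxycycline for 16 hr. Viability was read as ATP by CellTiter-Glo luminescence after 30 min.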

[5] = qHTS assay to identify small molecule agonists of the AP-1 signaling pathway (AID 1159526; calls by dose curve; note: % is set by controls: 0 for no effect and ±100 for the full control effect)
[6] = qHTS assay to identify small molecule agonists of the RXR signaling pathway - cell viability counter screen (AID 1159529); note: nearly all actives have a fitted effect of over 50% in size; note: potency is the fitted concentration of half-maximal effect
Summary of the method: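 Same-well viability check after the LiveBLAzer FRET read: CellTiter-Glo added, luminescence measured after 30 min at room temperature. Reporter HEK 293T cells had been treated with compounds for 16 hr following a 5 hr preincubation.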

[7] = qHTS assay to identify small molecule antagonists of the retinoid acid receptor (RAR) signaling pathway - cell viability counter screen (AID 1159551); note: % is set by controls: 0 for no effect and ±100 for the full control effect; nearly all actives have a fitted effect of over 35% in size
Summary of the method: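 C3RL4 cells were seeded overnight at 37 C, then treated with compounds plus 1 uM (final) retinol for 6 h at 37 C. Viability was read as ATP by CellTiter-Glo luminescence after 30 min at room temperature.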

[8] = qHTS assay to identify small molecule antagonists of the retinoic acid receptor (RAR) signaling pathway (AID 1159552; note: nearly all actives have a fitted effect of over 50% in size; note: potency is the fitted concentration of half-maximal effect)
Summary of the method: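 Readout: luciferase luminescence, 30 min post-reagent at RT. Setup: C3RL4 RARE reporter cells, compounds plus retinol 1 uM final, 6 hr incubation at 37 C and 5% CO2.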

[9] = qHTS assay to identify small molecule agonists of the retinoic acid receptor (RAR) signaling pathway (AID 1159553); details: C3RL4 RARE luciferase reporter, agonist, 6 h; activation: at 73.3 µM (top of the series); note: % is set by controls: 0 for no effect and ±100 for the full control effect
Summary of the method: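 C3RL4 cells carrying a RARE luciferase reporter were plated overnight at 37 C, then exposed to compounds in DMSO for 6 hr at 37 C and 5% CO2. Luminescence was read 30 min after luciferase reagent addition at room temperature.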

[10] = qHTS assay to identify small molecule agonists of the endoplasmic reticulum stress response signaling pathway - cell viability counter screen (AID 1159517; calls by dose curve; note: nearly all actives have a fitted effect of over 50% in size; note: potency is the fitted concentration of half-maximal effect)
Summary of the method: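 Luminescence readout: CellTiter-Glo, 30 min RT, same wells as the ESRE-bla reporter read. HeLa ESRE-bla, 1,500 cells/well, o/n 37 C; cpd 5 hr 37 C/5% CO2.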

[11] = qHTS assay to identify small molecule agonists of the AP-1 signaling pathway - cell viability counter screen (AID 1159525; calls by dose curve; note: nearly all actives have a fitted effect of over 55% in size)
Summary of the method: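 ME-180 AP-1-bla, 2500 cells/well, Opti-MEM + 0.5% dialyzed FBS; overnight 37 °C; cpd 15-pt titration, 5 h 37 °C; CellTiter-Glo 30 min RT; luminescence read; normalised to TOAB and DMSO controls.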

[12] = biological target: Retinoic acid receptor RXR-alpha (Homo sapiens) (UniProt P19793); assay: qHTS assay to identify small molecule agonists of the RXR signaling pathway (AID 1159527; calls by dose curve; note: % is set by controls: 0 for no effect and ±100 for the full control effect; nearly all actives have a fitted effect of over 35% in size)
Summary of the method: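 Beta-lactamase reporter assay, agonist format. Engineered HEK 293T line, charcoal-stripped FBS at 2%, overnight (16 hr) exposure, fluorescence at 460 and 530 nm after 405 nm excitation.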

[13] = biological target: Nuclear receptor ROR-gamma (Homo sapiens) (UniProt P51449); assay: qHTS assay to identify small molecule antagonists of the retinoid-related orphan receptor gamma (ROR-gamma) signaling pathway (AID 1159521; note: nearly all actives have a fitted effect of over 50% in size; note: potency is the fitted concentration of half-maximal effect)
Summary of the method: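 CHO cells expressing RORγ under a TET-on promoter, luciferase under RORE control. Dox 1 uM final, 16 h; compounds added 2 h prior. Luminescence decrease measured.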

[14] = qHTS assay to identify small molecule antagonists of the estrogen related receptor (ERR) signaling pathway - cell viability counter screen (AID 1224818);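 note: viability measured after 17.5 h of compound exposure; % is set by controls: 0 for no effect and ±100 for the full control effect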
Summary of the method: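 ERR reporter cells plated 6 h at 37 C/5% CO2, then compounds in DMSO pin-transferred and incubated 17.5 h at 37 C. Viability read as CellTiter-Fluor fluorescence after 30 min at 37 C.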

[15] = qHTS assay to identify small molecule agonists of the estrogen related receptor (ERR) signaling pathway (AID 1224820); note: % is set by controls: 0 for no effect and ±100 for the full control effect
Summary of the method: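 Quantitative HTS of the LOPAC library used NTP ERR reporter cells treated 18 h at 37 C. Signal is luminescence after One-Glo addition and a 30 min room-temperature incubation.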

[16] = qHTS assay to identify small molecule antagonists of the estrogen related receptor signaling pathway with the pleiotropic PPARgamma coactivator (PGC) cell viability counter screen (AID 1224822; note: % is set by controls: 0 for no effect and ±100 for the full control effect)
Summary of the method: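 PGC/ERR cells were seeded at 2,000 cells/well, rested 6 h at 37 C/5% CO2, then given compounds in DMSO by pin tool and incubated 17.5 h at 37 C. Viability came from CellTiter-Fluor fluorescence after 30 min.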

[17] = qHTS assay to identify small molecule agonists of the endoplasmic reticulum stress response signaling pathway (AID 1159516; active = well fitted activation curve with a large enough effect in the signal ratio in the repeat runs, not every such curve was filed as active; the % refers to the signal ratio; note: % is set by controls: 0 for no effect and ±100 for the full control effect)
Summary of the method: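 CellSensor ESRE-bla HeLa cells, carrying a beta-lactamase reporter driven by the ER stress response element, were plated overnight and exposed to compounds for 5 hr at 37 C. Reporter activity was read as FRET substrate fluorescence after 2 hr at room temperature.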

[18] = qHTS assay to identify small molecule agonists of the NFkB signaling pathway - cell viability counter screen (AID 1159515; calls by dose curve; note: % is set by controls: 0 for no effect and ±100 for the full control effect; nearly all actives have a fitted effect of over 55% in size)
Summary of the method: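 NFkB-bla ME-180 cells, 2,000/well, were plated overnight at 37 C, 5% CO2, then exposed to compounds in DMSO for 5 hr. After the bla FRET read, CellTiter-Glo was added to the same wells; luminescence was read after 30 min at room temperature.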

Chain of Retinoic acid receptor RXR-alpha (Homo sapiens) (P19793 whole entry, looked up): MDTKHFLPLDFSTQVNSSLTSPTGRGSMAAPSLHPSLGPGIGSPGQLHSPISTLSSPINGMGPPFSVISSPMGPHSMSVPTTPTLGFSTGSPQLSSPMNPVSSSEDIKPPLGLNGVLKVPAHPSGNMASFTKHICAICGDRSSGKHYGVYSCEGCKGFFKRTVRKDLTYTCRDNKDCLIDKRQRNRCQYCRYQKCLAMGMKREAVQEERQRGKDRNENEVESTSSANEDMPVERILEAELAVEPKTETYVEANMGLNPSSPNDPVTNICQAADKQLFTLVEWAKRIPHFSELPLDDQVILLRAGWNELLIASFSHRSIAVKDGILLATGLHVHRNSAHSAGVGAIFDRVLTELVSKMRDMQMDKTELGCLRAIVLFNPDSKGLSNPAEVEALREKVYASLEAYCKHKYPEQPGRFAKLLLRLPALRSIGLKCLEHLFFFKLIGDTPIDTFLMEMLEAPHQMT

CC(=O)c1ccc([N+](=O)[O-])cc1
inactive: Potency [1] | Potency [2] | Potency [3] | Potency [4] | Potency [5] | Potency [6] | Potency [7] | Potency [8] | Potency [9]

O=C(O)c1ccc(OCCCOc2ccc(C(=O)O)cc2)cc1
inactive: Potency [1] | Potency [2] | Potency [3] | Potency [10] | Potency [4] | Potency [11] | Potency [5] | Potency [12] | Potency [6] | Potency [7]

O=C1CCCCCCCCCCOCCCCO1
inactive: Potency [2] | Potency [3] | Potency [4] | Potency [13] | Potency [11] | Potency [12] | Potency [7] | Potency [8]

C/C=C(/C(=C/C)c1ccc(O)cc1)c1ccc(O)cc1
inactive: Potency [1] | Potency [2] | Potency [3] | Potency [10] | Potency [13] | Potency [5] | Potency [7] | Potency [9]

Oc1c(I)cc(I)c2cccnc12
inactive: Potency [3] | Potency [10] | Potency [4] | Potency [7] | Potency [8]

O=C1c2ccccc2C(=O)C1(O)O
inactive: Potency [1] | Potency [2] | Potency [3] | Potency [12] | Potency [8]
active: Potency [10] 49.2 µM | Potency [4] 61.4 µM

COC(=O)CCS
inactive: Potency [1] | Potency [2] | Potency [3] | Potency [10] | Potency [4] | Potency [13] | Potency [5] | Potency [12] | Potency [6] | Potency [7]

Cc1ccccc1S
inactive: Potency [1] | Potency [2] | Potency [3] | Potency [4] | Potency [13] | Potency [11] | Potency [5] | Potency [6] | Potency [7]

C=CC(=O)[O-].C=CC(=O)[O-].[Zn+2]
inactive: Potency [1] | Potency [2] | Potency [3] | Potency [10] | Potency [4] | Potency [11] | Potency [6] | Potency [7] | Potency [8]

CCC1NC(=O)c2cc(S(N)(=O)=O)c(Cl)cc2N1 (stereo unspecified)
inactive: Potency [1] | Potency [2] | Potency [3] | Potency [4] | Potency [11] | Potency [5] | Potency [12] | Potency [6] | Potency [7]

CCCCN1CCCC1C(=O)Nc1c(C)cc(C)cc1C (stereo unspecified)
inactive: Potency [2] | Potency [3] | Potency [10] | Potency [4] | Potency [11] | Potency [12] | Potency [7] | Potency [8]

Brc1cc2ccccc2c2ccccc12
inactive: Potency [1] | Potency [2] | Potency [3] | Potency [11] | Potency [8] | Potency [9]

C[C@H]1c2cccc(O)c2C(O)=C2C(=O)[C@]3(O)C(O)=C(C(N)=O)C(=O)[C@@H](N(C)C)[C@@H]3[C@@H](O)[C@@H]21
active: Potency [13] 29.8 µM
inactive: Potency [1] | Potency [2] | Potency [3] | Potency [10] | Potency [6] | Potency [7] | outcome [14] | outcome [15] | outcome [16]

CCOC(=O)/C=C/C(=O)OCC
inactive: Potency [1] | Potency [2] | Potency [3] | Potency [4] | Potency [13] | Potency [11] | Potency [5] | Potency [12] | Potency [6] | Potency [7] | Potency [8] | Potency [9]

CCCCN(CCN(CCCC)C(=O)N1CCOCC1)C(=O)N1CCOCC1
inactive: Potency [2] | Potency [17] | Potency [10] | Potency [4] | Potency [11] | Potency [12] | Potency [6] | Potency [7] | Potency [8]
active: Potency [1] 33.5 µM

CCC(C)COC(C)=O (stereo unspecified)
inactive: Potency [1] | Potency [2] | Potency [17] | Potency [4] | Potency [13] | Potency [11] | Potency [5] | Potency [6] | Potency [7] | Potency [8] | Potency [9]

C[C@@H](CN(C)C)CN1c2ccccc2Sc2ccccc21
active: Potency [13] 26.6 µM
inactive: Potency [1] | Potency [2] | Potency [17] | Potency [11] | Potency [7]

O=Cc1c2ccccc2c(Cl)c2ccccc12
inactive: Potency [1] | Potency [2] | Potency [18] | Potency [10] | Potency [4] | Potency [7] | Potency [8] | Potency [9]

C[C@@H](O[C@H]1OCCN(Cc2n[nH]c(=O)[nH]2)[C@H]1c1ccc(F)cc1)c1cc(C(F)(F)F)cc(C(F)(F)F)c1
inactive: Potency [17]
active: Potency [1] 23.7 µM | Potency [4] 26.6 µM | Potency [6] 19 µM | Potency [8] 26.6 µM

CCCCCCNC(=O)n1cc(F)c(=O)[nH]c1=O
inactive: Potency [1] | Potency [17] | Potency [10] | Potency [4] | Potency [13] | Potency [5] | Potency [6] | Potency [8] | Potency [9]

Oc1cccc(O)c1O
inactive: Potency [1] | Potency [18] | Potency [10] | Potency [13] | Potency [11] | Potency [8]
active: activation [9] 3.27%

CCCCCC#CC(=O)OC
inactive: Potency [1] | Potency [2] | Potency [17] | Potency [10] | Potency [4] | Potency [13] | Potency [11] | Potency [5] | Potency [6] | Potency [7]

Cc1[nH]cnc1CN1CCc2c(c3ccccc3n2C)C1=O
inactive: Potency [1] | Potency [2] | Potency [17] | Potency [4] | Potency [11] | Potency [5] | Potency [12] | Potency [6] | Potency [7] | Potency [8] | Potency [9]

CNC(=O)c1cnn(-c2nc(N)c3ncn([C@@H]4O[C@H](CO)[C@@H](O)[C@H]4O)c3n2)c1
inactive: Potency [1] | Potency [2] | Potency [17] | Potency [10] | Potency [4] | Potency [11] | Potency [5] | Potency [12] | Potency [7] | Potency [8] | Potency [9]

C=Cc1ccc(S(=O)(=O)O)cc1
inactive: Potency [2] | Potency [17] | Potency [4] | Potency [13] | Potency [6] | Potency [7] | Potency [8] | Potency [9]
